Source: PubChem BioAssay
Most compounds without a hit are left out; they make up all but 7.8% or so of the library.
HCV inhibitor: HCV inhibition. Huh7.5.1 HCVcc-Cre infection, luciferase reporter, 44 h. 340,000 compounds, 3.4% hits. Potency, µM (titrated, usually from 41.8 µM), for the others: at the highest dose activity change, negative = inhibition, usual class: inhibitors; active means well fitted inhibition curve with a large enough effect; inconclusive means small, poorly fitted or top-dose-only effect, or another doubt; inactive means no such curve, though single readings can be large or run the other way; further: potency means the concentration at half of the fitted maximal effect
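Cells seeded at 1,000/well and cultured 4 h, then compounds added followed by HCVcc-Cre virus (~0.5 moi). After 44 h further culture, luciferase substrate was added, plates held 15 min at room temperature, and luminescence read for 15 sec.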
HCMV inh: inhibitors of human cytomegalovirus. HFF cells, HCMV-luciferase reporter, 72 h; hits give low values. activity change, negative = inhibition, % at 57.5 µM. 410,000 compounds, 4.5% hits. AID 1259415; in the data active means activity change below about -60%; inconclusive means no clear call, values can overlap the other calls; inactive means above about -39%
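Steps: HFFs plated, 16 h 37C; compounds added; HCMV-luciferase added to MOI 1 PFU/cell; 72 h 37C; OneGlo reagent, 5 min room temperature; luminescence read, normalized to controls.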
VACV Venus inh: inhibitors of vaccinia virus (Venus reporter); AID 720580; 330,000 compounds, 0.46% hits; Potency, µM (doses to about 36.5 µM), inactives show top-dose activity change, negative = inhibition, hits mostly inhibitors; Vaccinia virus Venus reporter expression, fluorescence; calls by dose curve; tested in A549 cells; further: potency means the concentration at half of the fitted maximal effect; nearly all actives have a fitted effect of over 30% in size
LASV entry inh: blocks Lassa virus binding to or entry into cells | 300,000 compounds, 1.2% hits | Potency, µM (top dose mostly 37.9 µM), for inactives: at the top dose activity change, negative = inhibition, most hits filed as inhibitors | Lassa virus pseudotype entry inhibition, cell reporter; calls by dose curve; tested in HEK293 cells; further: potency means the concentration at half of the fitted maximal effect; nearly all actives have a fitted effect of over 50% in size
Marburg entry inh: Marburg virus entry inhibition; 300,000 compounds, 1.8% hits; AID 540276; Marburg virus pseudotyped entry inhibition, cell reporter; Potency, µM (doses to about 37.8 µM), inactives show at the highest dose activity change, negative = inhibition, hits mostly inhibitors; calls by dose curve; tested in HEK293 cells; further: potency means the concentration at half of the fitted maximal effect
Vaccinia mCherry: inhibitors of vaccinia virus infection (mCherry reporter signal) | Potency, µM (series often up to 36.5 µM), for the others: top-dose activity change, negative = inhibition, actives largely listed as inhibitors | Vaccinia virus mCherry reporter infection, fluorescence | 310,000 compounds, 0.63% hits; calls by dose curve; tested in A549 cells; further: potency means the concentration at half of the fitted maximal effect; nearly all actives have a fitted effect of over 35% in size
* = called active by the depositor; i = inactive; ? = inconclusive; . = no result given; ! = not active in a repeat; [ ] = remark or other dose. On the % scale 0 is the no-effect control and ±100 the full control effect.

SMILES	HCV inhibitor	HCMV inh	VACV Venus inh	LASV entry inh	Marburg entry inh	Vaccinia mCherry
COc1cc(/C=N/NS(=O)(=O)c2ccc3ccccc3c2)ccc1OCc1ccc(C(=O)O)cc1	-1%	35	18%	?	0.89µM*	i
CCc1cccc(NC(=O)Cn2c(=O)n(CC3CCC(C(=O)NCCc4ccccc4)CC3)c(=O)c3ccccc32)c1 (stereo unspecified)	.	16	-3%	24%[46.1 µM]	6%[46.1 µM]	-1%
COc1ccc(CCn2c(=N)c(C(=O)NCC3CCCO3)cc3c(=O)n4cccc(C)c4nc32)cc1 (stereo unspecified)	-24%	-108*	.	.	.	.
Clc1ncc(CN2CCN(c3ccccc3)CC2)s1	?	?	-20%	5%[46.1 µM]	-4%[46.1 µM]	-9%
CCOc1ccc(C=Nc2ccc(/C=C/c3ccnc4ccccc34)cc2)cc1OCC	.	.	-9%	.	.	20%
CCCCOc1ccccc1C(=O)N(Cc1cccc(F)c1)C1CCS(=O)(=O)C1 (stereo unspecified)	.	1	-10%	-1%[46.1 µM]	-7%[46.1 µM]	-6%
CCN1CCCc2cc(CN(CCN3CCOCC3)C(=S)Nc3cccc(C)c3)ccc21	-38%	-65*	-12%	?	?	?
COc1ccc(C2=C(C)C(=NCCCN3CCN(c4cc(C)ccc4C)CC3)NS2(=O)=O)cc1	.	-91*	?	-13%[46.1 µM]	-20%[46.1 µM]	?
CN(C)/C=N/c1ncc(C(=O)c2ccccc2)s1	4%	87	.	?	-5%	.
Cc1cc(C)c2nccc(/C=C/c3ccc(N(C)C)cc3)c2c1	.	.	-10%	.	.	-22%
COc1ccc2c(c1)[C@@]1(OCCC=C[C@@H]1C)C(=O)N2CC1CC1	.	.	.	.	-7%[14.2 µM]	.
CCOc1ccc2c(ccc(/C=C/c3cc(C)c4cccnc4c3O)[n+]2C)c1	?	.	?	?	16µM*	?
CC(=O)NCCNC(=O)c1nnc2n1CCN(C(=O)C1CCCCC1)C2	.	-17	.	.	.	.
CCCC(=O)N1CCCC(c2cc(C(=O)NCc3cccnc3)no2)C1 (stereo unspecified)	.	-14	15%	.	.	-11%
CCC(CC)C(=O)Nc1cc(-c2cn3cccnc3n2)ccc1OC	.	0	-8%	9%[46.1 µM]	.	-1%
CN(C)S(=O)(=O)c1cccc(NC(=O)CSc2ncnc3ccccc23)c1	7.9µM*	-15	?	?	?	?
CC(=O)Nc1ccc(S(=O)(=O)Nc2ccc3c(c2)OCCO3)cc1Cl	?	-88*	-15%	-14%[46.1 µM]	-29%[46.1 µM]	-9%
Cc1ccc(-c2nnc(SCC(=O)N/N=C/c3ccc(C)s3)n2-c2ccccc2)cc1	-16%	-35	-21%	16µM*	?	-29%
Oc1ccc(-c2cn3ccccc3n2)cc1	1%	72	.	.	.	.
CCOc1ncccc1C(=O)OCC(=O)Nc1ccc2c(c1)OCCO2	-2%	10	.	.	.	.
CC12C=C(/C=C/c3ccc(F)cc3)C(C)(C1)C(c1ccc(F)cc1)CC2=O (stereo unspecified)	.	.	.	.	9%[14.2 µM]	.
Cc1ccc(C(=O)Nc2ccc(C(=O)OCc3cc(=O)n4nc(C5CC5)sc4n3)cc2)cc1	.	-16	-3%	?	.	-8%
COc1ccc(C(C(=O)NC(C)(C)C)n2c(COc3ccc(C)cc3)nc3ccccc32)cc1 (stereo unspecified)	.	-19	-23%	.	.	-19%
CCCOc1c(Cl)cc(C(=O)Nc2ccc3c(c2)OCO3)cc1OCC	13µM*	-17	?	?	?	?
COC(=O)c1ccccc1NC(=O)C1=C(C)C(=O)OC12CCCCCC2	.	0	2%	1%[46.1 µM]	.	-17%
Cc1ccc(OCC(O)Cn2c(=N)n(CCN3CCCCC3)c3ccccc32)cc1 (stereo unspecified)	2.5µM*	-82*!	-26%	?	8.2µM*	-27%
CSc1ccc(C2=CC(=O)C[C@H](c3ccc4c(c3)OCO4)C2)cc1	17%	-64*	-14%	.	.	i
